Most compounds without a hit are left out; they make up all but 1.2% or so of the library.
NPSR antagonist = antagonists of human neuropeptide S receptor cAMP signaling | 1% of 220,000 active | CHO-NPSR cells, cAMP TR-FRET, antagonist mode | AID 1461 | Q6W5P4 | Potency, µM (doses to about 38.3 µM), usual class: inhibitors; note: nearly all actives have a fitted effect of over 50% in size
Target sequence (Q6W5P4 whole entry, looked up): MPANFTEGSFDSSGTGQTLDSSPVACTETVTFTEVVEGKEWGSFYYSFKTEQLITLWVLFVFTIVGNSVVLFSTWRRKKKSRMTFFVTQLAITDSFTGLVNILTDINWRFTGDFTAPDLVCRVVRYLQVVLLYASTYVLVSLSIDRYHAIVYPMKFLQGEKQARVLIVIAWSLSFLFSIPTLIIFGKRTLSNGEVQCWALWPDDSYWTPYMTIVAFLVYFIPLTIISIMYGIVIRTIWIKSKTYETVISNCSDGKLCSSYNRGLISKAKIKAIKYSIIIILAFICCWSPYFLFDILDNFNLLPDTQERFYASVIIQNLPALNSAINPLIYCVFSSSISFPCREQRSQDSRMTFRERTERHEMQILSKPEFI
GALK inh = galactokinase (human) inhibition | AID 1868 | 0.007% of 270,000 active | P51570 | Purified GALK, Kinase-Glo residual ATP luminescence | Potency, µM (top dose mostly 57.5 µM), most hits filed as inhibitors
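Quantitative HTS: GALK 5 nM, ATP 35 uM, galactose 100 uM, 1 h room temperature, then luciferase-based ATP detection.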
rTrxR1 inhibitor = inhibitors of rat thioredoxin reductase 1. Potency, µM (top dose mostly 114 µM), hits mostly inhibitors. recombinant rTrxR1, NADPH fluorescence consumption, selenite substrate. AID 588453. O89049. 1% of 390,000 active; note: nearly all actives have a fitted effect of over 65% in size
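Rat TrxR1 (90 nM in the dispensed reagent) was pre-reduced with 400 uM NADPH for 5 min at room temperature, then incubated with compound for 15 min. After 400 uM selenite was added, NADPH fluorescence (Ex 340/Em 450 nm) was followed for 8 min.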
TrxR1 substrate = is turned over as a substrate by rat TrxR1; O89049; purified TrxR1 substrate turnover, NADPH consumption readout; Potency, µM (titrated, usually from 114 µM); 0.01% of 390,000 active; note: nearly all actives have a fitted effect of over 50% in size
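Rat TrxR1, dispensed at 90 nM, was prereduced with 400 uM NADPH (final) for 5 min at ~22 deg C, then incubated with compound 15 min before 400 uM selenite. A first-read NADPH fluorescence drop versus no-compound background flagged substrates.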
A number is an active result; – = inactive; ? = inconclusive; · = not tested or not shown; ! = a repeat was not active; [ ] = dose if it differs, or a comment. Calls come from the whole dose curve; as a rule, active = well fitted curve in the direction sought with a large enough effect; inconclusive = small, poorly fitted or top-dose-only effect, or another doubt; inactive = no such curve, though single readings can be large; an effect the other way counts as inactive or inconclusive.

SMILES | NPSR antagonist | GALK inh | rTrxR1 inhibitor | TrxR1 substrate
O=C(O)C1Nc2c(C(=O)N3CCOCC3)cccc2C2C=CCC12 (stereo unspecified) | – | – | 1.58µM | –
Cc1cc(C)c(C)c(S(=O)(=O)ON2C(=O)c3ccccc3C2=O)c1C | ? | – | 1.3µM | –
CCOC(=O)C(=O)N1CCC(Cc2ccccc2)CC1 | – | – | – | –
Cn1c(=O)c([N+](=O)[O-])c(-n2ccnc2)c2ccccc21 | – | – | 10µM | –
Cc1ccc(NCCC(=O)c2cccc([N+](=O)[O-])c2)cc1 | – | – | 3.5µM | –
Cn1c(SCC(=O)N/N=C/C=C/c2ccco2)nc2ccccc21 | – | – | 44.7µM | –
CN1Cc2sccc2C(c2ccc(O)c(O)c2)C1 (stereo unspecified) | · | · | ? | –
COc1ccc2nc(N3C(=O)C(O)=C(C(=O)c4ccco4)C3c3ccc(C)o3)sc2c1 (stereo unspecified) | · | · | – | –
CC[N+]1(CC(=O)c2ccc(I)cc2)CCCCC1 | · | · | – | –
CSc1nnc(NC(=O)c2nc(S(=O)(=O)Cc3cccc(C)c3)ncc2Cl)s1 | · | – | ? | –
O=C1CCCN1c1ccc(C(=O)N(Cc2nnc(-c3ccc(Cl)cc3)o2)C2CC2)cc1 | · | · | – | –
CCOC(=O)C1CCN(C(=O)c2ccc(-n3ccc4ccccc43)s2)CC1 | · | · | – | –
O=C(O)C1C=Cc2ccccc2N1C(=O)c1ccccc1 (stereo unspecified) (tested in a mixture with another compound) | · | · | –[11.4 µM] | –
N#Cc1cc(Oc2cccc3cccnc23)c(-n2nnc3ccccc32)cc1C#N | ? | – | 71µM | –
CC1CCCC(NC(=O)COC(=O)/C=C/c2ccco2)C1C (stereo unspecified) | · | · | 22µM | –
COc1ccc(C(C)=O)cc1COC(=O)c1cc(=O)c2ccccc2o1 | · | – | 12.6µM | –[0.0914 µM]
CCCCCCn1c2c(c(=N)c3c1CCC3)CCC2 | – | – | – | –
Cc1cc2nc(-c3ccc(SCC(=O)N4CCN(C(=O)c5ccco5)CC4)nc3)[nH]c2cc1C | ? | – | 13µM | –
Cc1cccc(Cn2nnc3c(=O)[nH]c(C4CCN(C(=O)c5ccc(F)cc5)CC4)nc32)c1 | · | · | – | –
CN(C(=O)c1ccno1)c1nnc(-c2ccccn2)s1 | – | – | 20µM | –
COc1ccccc1/C=C/C=C1\Oc2c(ccc(O)c2CN(C)C)C1=O | – | – | ? | –
Oc1c(C(c2ccc(F)cc2)N2CCCC2)sc2nc(-c3ccco3)nn12 (stereo unspecified) | · | · | – | –
CSC1=C(C#N)C(c2ccccc2C)C(C#N)=C(N)N1 (stereo unspecified) | – | – | 50.1µM | –
CCOc1ccccc1CNC(=O)CCCN1C(=O)CCn2nc(-c3cccn3C)cc21 | · | · | – | –
CS(=O)(=O)c1ccc2nc(NC(=O)c3ccc(NS(=O)(=O)c4ccc(F)c(F)c4)cc3)sc2c1 | – | – | – | –
SMILES | NPSR antagonist | GALK inh | rTrxR1 inhibitor | TrxR1 substrate
CCN1CCN(c2cc(N3CCN(C(=O)c4ccco4)CC3)c3c4c(onc24)-c2ccccc2C3=O)CC1 | · | – | – | –
O=C(O)C1Nc2ccccc2C2C=CCC12 (stereo unspecified) | · | · | 3.55µM | –
CCN1/C(=C/c2ccc3cccc(C)c3[n+]2CC)Sc2ccccc21 | 10µM | – | – | –
CN1CCc2nc3sc(C(=O)NCc4ccccc4)c(N)c3cc2C1 | 13µM | – | – | –
COc1ccc(CNC(=O)Nc2cn(CC(C)C)c(=O)c3ccccc23)cc1 | · | · | – | –
CCc1c(C)sc(NC(=O)c2cc(CC(C)C)on2)c1C#N | – | – | – | –
CC1CCC(NC(=O)COC(=O)c2ccc3ncsc3c2)CC1 (stereo unspecified) | · | · | – | –
CCOc1ccc(OCCC(=O)NNC(=O)c2ccncc2)cc1 | · | · | – | –
CC(=O)N(C)c1ccc(NC(=S)NC(=O)/C=C/c2ccco2)cc1 | · | – | 35.5µM | –
Cc1ccc(S(=O)(=O)N2CCc3cc(C(=O)Nc4ccc(C)c(C)c4)ccc32)cc1 | · | · | – | –
Cc1ccc(NC(=O)C(Cc2c[nH]c3ccccc23)NC(=O)OCC(C)C)cc1 (stereo unspecified) | · | · | – | –
Cc1cccc(CS(=O)(=O)c2ncc(Cl)c(C(=O)Nc3nnc(C(C)C)s3)n2)c1 | · | – | 25µM | –
CC(C)CC(=O)/C=C/n1c(=S)oc2ccccc21 | – | – | 6.31µM | –
Cc1nc2c(cnn2-c2ccccc2Cl)c(=O)n1-c1ccc(N2CCC(C)CC2)cc1 | 13µM | – | – | –
O=C(CCS(=O)(=O)c1ccc(Br)s1)Nc1cc(C(F)(F)F)cc(C(F)(F)F)c1 | · | · | – | –
CCn1c(SCC(=O)N/N=C/C=C/c2ccco2)nnc1-c1ccccc1 | – | – | 35.5µM | –
Cc1ccc(C(=O)NCC(c2ccc(Cl)cc2)N2CCCCC2)cc1 (stereo unspecified) | · | · | – | –
CC(C)N(Cc1ccccc1)C(=O)CCS(=O)(=O)c1cc2c(cc1Cl)NC(=O)CO2 | · | · | – | –
O=C(OCCF)N1CCN(/[N+]([O-])=N/Oc2ccc([N+](=O)[O-])cc2[N+](=O)[O-])CC1 | · | · | 7.1µM | –
Cc1ccc2cc(C#N)c(SCC(=O)NNC(=O)Cc3ccccc3)nc2c1 | 7.94µM | – | – | –
Cc1ccnc(SCc2cc(=O)c(OC(=O)c3ccc(S(=O)(=O)N4CCCC4)cc3)co2)n1 | – | – | 28µM | –
CCOC(=O)C1Nc2ccc(C(=O)O)cc2C2C=CCC12 (stereo unspecified) | · | – | 11µM | –
Cc1cc2nc(-c3ccc(SCC(=O)N4CCOCC4)nc3)[nH]c2cc1C | – | – | – | –
CCOC(=O)c1cc(C)sc1/N=C/C1=C(O)CCCC1=O | – | – | 20µM | –
CCOC(=O)CSc1nnc(C)c(=O)[nH]1 | – | – | – | –
SMILES | NPSR antagonist | GALK inh | rTrxR1 inhibitor | TrxR1 substrate
C=C(C)Cn1c(SCC(=O)Nc2cccc(Cl)c2)nc2sc3c(c2c1=O)CCCC3 | · | · | – | –
COc1ccc(C)cc1NC(=O)Cn1cc(S(=O)(=O)Cc2ccccc2Cl)c2ccccc21 | · | · | – | –
CC1OC(c2ccccc2)OC2COC(c3ccccc3)OC12 (stereo unspecified) | · | · | – | –
C=Cc1ccc(COc2ccc3oc(-c4ccccc4)c(C(=O)OCC)c3c2)cc1 | · | · | – | –
COC(=O)c1ccc(OC(=O)/C=C/c2ccco2)cc1 | · | – | – | –
CCOc1c(Cl)cc(CNc2ccc(N3CCCC3)cc2)cc1OC | – | – | 13µM | –
CNc1ccc(Br)cc(C(=O)/C=C/c2ccc(OC)cc2)c1=O | – | – | – | –
COc1ccc(N(CN2C(=O)C3CCCCC3C2=O)C(=O)c2ccco2)cc1 (stereo unspecified) | –[7.67 µM] | – | – | –
Cc1ccc(/C=C2\C(=O)NC(=O)N2C)o1 | · | – | 50µM | –
O=C1CN(C(=O)Nc2ccccc2Cl)C(c2ccccc2)c2c(sc3c2CCCC3)N1 (stereo unspecified) | · | · | – | –
Cc1ccc(C(=O)/C=C/C(=O)O)cc1 | ? | – | 2.82µM | –
COc1ccc(-n2nnc(C(=O)Nc3ccccc3F)c2N)cc1 | · | · | – | –
CCCN(CCC)C(=O)c1cc([N+](=O)[O-])cc2c1-c1ccc([N+](=O)[O-])cc1C2=C(C#N)C#N | –[7.67 µM] | – | 13µM | –
Cc1c(-c2ccccc2)nc(-c2ccccc2)[nH]c1=O | – | – | – | –
Oc1cccc(C2c3[nH]c4ccccc4c3CCN2Cc2ccc3c(c2)CCO3)c1 (stereo unspecified) | – | – | – | –
COc1cccc(C(=O)NC(=S)Nc2cccnc2)c1 | – | – | ? | –
N#Cc1c(NC(=O)/C=C/c2ccco2)sc2c1CCCC2 | – | – | 40µM | –
COc1ccc(C(=O)N2CCN(Cc3cc(OC)c(O)c(OC)c3)CC2)cc1OC | – | – | 25µM | –
